The list is not random: actives were taken first. Their share in the collection is about 7.9%.
SW480 rereplic: A quantitative high throughput screen for small molecules that induce DNA re-replication in SW480 colon adenocarcinoma cells. SW480 DNA re-replication, Hoechst DNA content imaging, 48 h. Potency, µM (titrated, usually from 46.1 µM), inactives show at the top dose re-replication activation, most hits filed as activators. 340,000 compounds, 1.8% hits; further: % of control where 0% means no effect; nearly all actives have a fitted effect of over 55% in size
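Quantitative HTS format with DMSO vehicle controls; 48 hr drug incubation at 37 C, then 40 min Hoechst staining and scanning imager measurement at 405 nm excitation.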
HT1080 IDH1KD tx: qHTS for induction of synthetic lethality in tumor cells producing 2HG: qHTS for the HT-1080-IDH1KD cell line; HT-1080 IDH1 knockdown viability, ATP luminescence, 48 h; Potency, µM (top dose mostly 46.1 µM), for the others: at the highest dose activity, negative = toxicity, usual class: cytotoxic; 360,000 compounds, 2% hits; AID 686971, 2013;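 further: 0% = DMSO wells and -100% = cell-free medium wells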
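CellTiter-Glo luminescence after 48 h compound exposure at 37 degrees C of IDH1-knockdown HT-1080 cells in 5% FBS RPMI. %Activity scaled between DMSO wells and cell-free media wells, with curves fitted and assigned curve classes.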
KB-3-1 tox: qHTS assay for MDR1-selective chemotherapeutics: Primary screen using the parental adenocarcinoma cell KB-3-1; KB-3-1 viability, CellTiter-Glo ATP luminescence, 72 h; 400,000 compounds, 1.4% hits; Potency, µM (titrated, usually from 46.1 µM), usual class: cytotoxic; further: on the % scale 0 is the no-effect control and ±100 the full control effect; nearly all actives have a fitted effect of over 60% in size
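Screening of KB-3-1 cells (DMEM, 10% FBS, phenol-red free) ran from lowest to highest compound concentration; after 72 h at 37 °C viability was read luminescently and curves fitted.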
MCF10A rereplic: A quantitative high throughput screen for small molecules that induce DNA re-replication in MCF 10a normal breast cells | Potency, µM (highest dose often 46.1 µM), without a hit: at the highest dose activity, positive = re-replication, usual class: activators | AID 624296, 2012 | 350,000 compounds, 2.9% hits | MCF 10A DNA re-replication, Hoechst nuclear intensity, 48 h; further: % of control where 0% means no effect; nearly all actives have a fitted effect of over 50% in size
HT1080-NT tox: qHTS for induction of synthetic lethality in tumor cells producing 2HG: qHTS for the HT-1080-NT fibrosarcoma cell line. 360,000 compounds, 1.6% hits. Potency, µM (top dose mostly 46.1 µM), for inactives: top-dose activity, negative = less viability, actives largely listed as cytotoxic. HT-1080-NT fibrosarcoma viability, CellTiter-Glo ATP luminescence, 48 h;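 further: NT is the 2HG producing partner of a matched IDH1 knockdown line; 0% = DMSO-treated cells and -100% = media-only wells without cells; nearly all actives have a fitted effect of over 55% in size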
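HT-1080-NT fibrosarcoma cells (2HG-overproducing), 750 cells/well in RPMI with 5% FBS, dosed after 2 h and incubated 48 h at 37C. CellTiter-Glo luminescence normalized to DMSO and no-cell wells; concentration-response curves fitted and classed.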
KB-V1 cytotox: qHTS assay for MDR1-selective chemotherapeutics: Primary screen using the drug-selected MDR subline cells KB-V1; 400,000 compounds, 3.4% hits; KB-V1 MDR cells viability, CellTiter-Glo, 72 h; Potency, µM (highest dose often 46.1 µM), usual class: cytotoxic; further: on the % scale 0 is the no-effect control and ±100 the full control effect; nearly all actives have a fitted effect of over 60% in size
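Cytotoxicity toward P-gp-expressing KB-V1 cells was determined as loss of CellTiter-Glo luminescence after 72 h at 37 degrees C. Compounds were tested in quantitative HTS format across a concentration range, with curves fitted to normalized data.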
* = called active by the depositor; i = inactive; ? = inconclusive; · = not tested or not shown; ! = a repeat was not active; [ ] = remark or other dose. The call rests on the fitted dose curve; in most records, active means well fitted curve in the direction sought with a large enough effect; inconclusive means small, poorly fitted or top-dose-only effect, or another doubt; inactive means no such curve, though single readings can be large; an effect the other way counts as inactive or inconclusive. Potency means the concentration at half of the fitted maximal effect.

SMILES	SW480 rereplic	HT1080 IDH1KD tx	KB-3-1 tox	MCF10A rereplic	HT1080-NT tox	KB-V1 cytotox
COCCn1c(=NC(=O)c2ccc(S(=O)(=O)N3CCc4ccccc4C3)cc2)sc2cc(S(N)(=O)=O)ccc21	-4.1%	-13.2%	i	-1.7%	-12.8%	i
O=C1C=C(N2CCOCC2)c2cccc3cccc1c23	·	-11.2%	i	·	-14.9%	?
CCN1/C(=C\C(C)=O)Sc2ccc(OC)cc21	-15.4%	-1.7%	i	26.9%	0.2%	i
COc1ccc(C(=O)CSc2nnc(CNc3ccc(C)cc3C)o2)cc1	-0.9%	1.9%	i	?	6.8%	i
CC(C)(C)c1ccc(Oc2nc3ccccn3c(=O)c2/C=C(\C#N)c2nc3ccccc3[nH]2)cc1	·	·	i	·	·	i
Cc1ccc(C#N)c(SCc2nnc(-c3ccc(Cl)cc3)o2)n1	2.31µM*	14.2%	i	0.731µM*	15.9%	11.6µM*
CCOc1ccc(NC(=S)N(Cc2ccc(N(C)C)cc2)Cc2ccco2)cc1	10.4%	4.6%	i	19.2%	6.0%	14.6µM*
CC1(C)CC(=O)C=C(C#CC2(O)CCCCC2)C1	·	13µM*	23.1µM*	·	5.17µM*	16.4µM*
O=C(c1ccc(-c2ccccc2Cl)o1)N1CCN(S(=O)(=O)c2cccs2)CC1	22.6%	-9.0%	i	?	-11.0%	20.6µM*
CCc1cccc2c(C(=O)CCl)c[nH]c12	?	14.6µM*	i	23.1µM*	?	i
Cc1occc1-c1nnc(SCC(=O)Nc2ccc(F)cc2)n1Cc1ccccc1	26.1%	?	?	?	20.6µM*	8.2µM*
COc1cc(CNCCN2CCOCC2)ccc1OCc1ccc(Cl)cc1	?	?	?	?	?	i
Cc1ccc2nc(NCCO)nc(-c3ccccc3)c2c1	?	-14.4%	i	?	-3.4%	11.6µM*
O=C1c2cccc3cccc(c23)C(=O)N1c1ccccc1Cl	-3.4%	-3.3%	i	18.0%	3.5%	i
Cc1ccc(S(=O)(=O)N2CCN(c3ccc(C(=O)N4CCOCC4)cc3[N+](=O)[O-])CC2)cc1	-5.6%	-6.7%	i	?	-10.8%	2.91µM*
O=C(c1cnn2c1NC(=C1CC1)C=C2C(F)F)N1CCc2ccccc21	·	·	?	·	·	i
COc1ccc(NC(=O)C2(C)Cc3c(-c4ccc5c(c4)OCO5)ccnc3O2)cn1 (stereo not given)	·	2.91µM*	5.8µM*	·	?	11.6µM*
O=C(Cn1ncn2c(cc3sccc32)c1=O)NC1CCCC1	-5.0%	0.0%	i	-13.5%	-1.4%	i
CCOc1ccc(-n2c(SCc3nc(-c4ccc(C)cc4)no3)nnc2-c2ccncc2)cc1	28.0%	10µM*	i	?	?	?
CC(C)(C#CC(O)(c1ccccc1)c1ccccc1)N1CCCC1	-6.9%	-0.6%	i	0.82µM*	-2.5%	i
Cc1ccc(S(=O)(=O)CC(=O)Nc2ccccn2)cc1	-7.8%	1.3%	i	5.2%	0.0%	i
CS(=O)(=O)Nc1ccccc1C(=O)OCC(=O)N1CCC(c2ccccc2)=N1	0.3%	9.2%	i	1.8%	2.4%	i
O=C(COc1ccc2oc3c(c2c1)CCCC3)Nc1cccc(Br)c1	·	·	i	·	·	i
CCN1/C(=C/C(C)=C/c2sc3ccccc3[n+]2CC)Sc2ccccc21	29.8%	1.46µM*	0.731µM*	-7.2%	10.3µM*	20.6µM*!
CCN(C[C@H]1N[C@@](C)(C(=O)OC)[C@H]2C(=O)N(C)C(=O)[C@@H]12)C(=O)c1ccc(C(C)(C)C)cc1	?	7.7%	i	10.6%	6.5%	i
SMILES	SW480 rereplic	HT1080 IDH1KD tx	KB-3-1 tox	MCF10A rereplic	HT1080-NT tox	KB-V1 cytotox
COC(=O)C[C@H]1c2cc(F)cc(F)c2S(=O)(=O)N1C1CCN(Cc2ccccc2)CC1	-3.7%[9.22 µM]	-8.4%	i	4.6%	0.2%	i
CC(C)(C)c1csc(N/N=C/c2cccnc2)n1	-8.7%	-16.0%	?	14.2%	0.3%	?
Cc1ccccc1Nc1nc(N)nc(CSc2nc3ccccc3c(=O)n2C)n1	9.3%	-29.3%	i	?	-17.5%	16.4µM*
Cc1ccc2occ(-c3cc(-c4ccccc4)nc4c3COc3ccccc3-4)c(=O)c2c1	·	·	i	·	·	i
O=C(Nc1ccc(NC(=O)c2cccnc2Cl)cc1)c1cccc(Cl)c1	-3.0%	-0.3%	i	?	-9.0%	i
O=C(NCc1cccnc1)/C(=C\c1ccc(-c2ccc(Cl)c(Cl)c2)o1)S(=O)(=O)c1ccccc1	?	?	i	6.51µM*	?	4.11µM*
O=C(NCc1ccc(F)cc1)c1cc(C2CCCN(C(=O)c3ccc4c(c3)CCO4)C2)on1 (stereo not given)	·	-7.5%	i	·	-23.6%	i
COc1ccc(Nc2c(-c3ccc(C)o3)nc3cc(C)ccn23)cc1	·	·	23.1µM*	·	·	i
C[C@@H]1CN([C@@H](C)CO)C(=O)c2cc(-c3ccccc3F)cnc2O[C@H]1CN(C)Cc1cccc(F)c1	·	-7.2%	i	·	-13.3%	i
O=S1(=O)CCOC[C@H](c2ccccc2)N1Cc1ccccc1	-5.3%	19.1%	?	?	3.6%	?
CCC(=O)NC(c1ccco1)c1cc(Cl)c2cccnc2c1O (stereo not given)	2.59µM*	3.66µM*	?	?	?	?
CCCCc1nc2sc3c(=O)[nH]c(=S)[nH]c3c2c2c1CCC2	1.7%	-1.4%	i	2.9%	0.9%	i
CCOC(=O)C1NC(=O)CC1c1ccccc1 (stereo not given)	-2.2%	-4.4%	i	-5.4%	-0.7%	i
Cc1ccc(OCc2nnc(SCC(=O)N3c4ccccc4Sc4ccc(Cl)cc43)o2)cc1	-54.8%	-2.0%	i	-1.8%	8.4%	8.2µM*

Assay outcomes from PubChem.
